Reference: the supplement of paper PMC12494721
Counter-ions that a name gives are not always drawn.

These compounds were tested on Ruminococcus gnavus DSM 108212 (assay: fold change of Tryptamine concentration vs plate DMSO controls (fold change (ratio)); higher = more amine produced, active = hit call of the paper (significant change in both replicates, either direction)). Conditions: incubation time: 27 h, anaerobic, 37 °C;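 for the amine columns active = adjusted P below 0.05 in both replicates with a change the same way and a mean fold change under 0.8 or over 1.25; inactive = the rest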.
Summary of the method: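 Anaerobic mGAM cultures of four gut bacterial strains were grown at 37 °C for 27 h in 80 µL wells, starting at OD 0.1 before 1:1 dilution. Compounds were at 20 µM final (sweeteners 50 µM). Whole cultures were extracted with cold acetonitrile/methanol containing 0.1% formic acid and centrifuged. Amines were quantified by LC–triple-quadrupole MS (dynamic MRM) against external calibration curves and drift-corrected within batch. Each value is the fold change versus plate DMSO controls, averaged over 2 biological replicates.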

Row | SMILES | fold change of Tryptamine concentration
1 | OCC(O)CN1CCN(c2ccccc2)CC1 (stereo not drawn) [Dropropizine] (20 µM) | 1.05 (inactive)
2 | CN(C)CCC(c1ccc(Cl)cc1)c1ccccn1 (stereo not drawn) [Chlorpheniramine maleate] (20 µM) | 1.03 (inactive)
3 | CNCC(O)c1ccc(OC(=O)C(C)(C)C)c(OC(=O)C(C)(C)C)c1 (stereo not drawn) [Dipivefrin hydrochloride] (20 µM) | 1.11 (inactive)
4 | CC(=O)O[C@H]1C[C@@]2(C)[C@@H](C[C@@H](O)[C@H]3[C@@]4(C)CC[C@@H](O)[C@@H](C)[C@@H]4CC[C@@]32C)/C1=C(\CCC=C(C)C)C(=O)O [Fusidic acid sodium salt] (20 µM) | 0.102 (active)
5 | CCOc1ccccc1OCC1CNCCO1 (stereo not drawn) [Viloxazine hydrochloride] (20 µM) | 0.572 (active)
6 | OC[C@H]1O[C@@H](O[C@H]2[C@H](O)[C@@H](O)[C@H](O)O[C@@H]2CO)[C@H](O)[C@@H](O)[C@H]1O [Lactose] (50 µM) | 0.989 (inactive)
7 | CCC(=O)c1ccc(O)cc1 [Paroxypropione] (20 µM) | 1.02 (inactive)
8 | CCOc1ccc2ccccc2c1C(=O)N[C@@H]1C(=O)N2[C@@H]1SC(C)(C)[C@@H]2C(=O)O [Nafcillin sodium salt monohydrate] (20 µM) | 0.0506 (active)
